Data: PubChem BioAssay (EPA / NIEHS)
Active and inactive are the calls of the source. The calls were made as follows: active = hit-call score of the fitted dose curve at least 0.9, where 1 is the maximum; inactive = score below 0.9.

What was measured:
[1] = read-out: Interleukin-1 alpha (IL1a), IL1A (gene 3552); assay: BSK_KF3CT_IL1a: BioMAP Diversity Plus: KF3CT Assay for Interleukin-1 alpha (IL1a) Biomarker Activity (AID 2283070); details: primary human keratinocytes with fibroblasts; actives raise or lower the signal
How it was run: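 Readout is IL-1a level by ELISA, compared bidirectionally with DMSO as baseline. Cells: human keratinocytes co-cultured with foreskin fibroblasts, harvested 24 h post-dose.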

[2] = read-out: TIMP metallopeptidase inhibitor 2 (TIMP2), TIMP2 (gene 7077); assay: BSK_KF3CT_TIMP2: BioMAP Diversity Plus: KF3CT Assay for TIMP metallopeptidase inhibitor 2 (TIMP2) Biomarker Activity (AID 2283071); details: primary human keratinocytes with fibroblasts; actives raise or lower the signal
How it was run: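 Chemicals were dosed onto human skin primary co-cultures of keratinocytes and foreskin fibroblasts, and TIMP-2 was measured by ELISA after 24 hours. Activity in either direction was fitted relative to DMSO.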

[3] = read-out: Transforming growth factor beta 1 (TGFb1), TGFB1 (gene 7040); assay: BSK_KF3CT_TGFb1: BioMAP Diversity Plus: KF3CT Assay for Transforming growth factor beta 1 (TGFb1) Biomarker Activity (AID 2283072); details: primary human keratinocytes with fibroblasts; actives raise or lower the signal
How it was run: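 KF3CT co-culture (keratinocytes + fibroblasts), 24 h exposure → TGF-b1 ELISA → bidirectional fit, DMSO = baseline. Parallel SRB total-protein staining (0.1% SRB, 10% TCA fixation, 560 nm) for cytotoxicity.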

[4] = read-out: C-C motif chemokine 2 (Homo sapiens) (UniProt P13500); assay: BSK_KF3CT_MCP1: BioMAP Diversity Plus: KF3CT Assay for Monocyte Chemoattractant Protein 1 (MCP1/CCL2) Biomarker Activity (AID 2283073); details: primary human keratinocytes with fibroblasts; actives raise or lower the signal
How it was run: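 Keratinocytes and foreskin fibroblasts were co-cultured, dosed with chemical, and sampled 24 h later. MCP-1 was quantified by ELISA, and the endpoint was analyzed with bidirectional fitting using DMSO as negative control.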

[5] = read-out: Matrix Metallopeptidase 9 (MMP9), MMP9 (gene 4318); assay: BSK_KF3CT_MMP9: BioMAP Diversity Plus: KF3CT Assay for Matrix Metallopeptidase 9 (MMP9) Biomarker Activity (AID 2283074); details: primary human keratinocytes with fibroblasts; actives raise or lower the signal
How it was run: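 Values come from bidirectional fitting relative to DMSO of MMP-9 levels, which were measured by ELISA. Measurements were taken 24 h after chemical dosing of a keratinocyte and foreskin fibroblast co-culture.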

[6] = read-out: urokinase plasminogen activator (uPA), PLAU (gene 5328); assay: BSK_KF3CT_uPA: BioMAP Diversity Plus: KF3CT Assay for urokinase plasminogen activator (uPA) Biomarker Activity (AID 2283075); details: primary human keratinocytes with fibroblasts; actives raise or lower the signal
How it was run: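 Values derive from bidirectional fitting against DMSO controls. Keratinocyte/foreskin fibroblast co-cultures received chemical; 24 h later uPA was detected by ELISA, with SRB total-protein staining in parallel wells for overt cytotoxicity.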

[7] = read-out: CD40, CD40 (gene 958); assay: BSK_LPS_CD40: BioMAP Diversity Plus: LPS Assay for CD40 Biomarker Activity (AID 2283076); details: primary human HUVEC with PBMC; actives raise or lower the signal
How it was run: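 CD40 signal, measured by ELISA, is fitted in both directions relative to DMSO vehicle. The system is an LPS-driven human vascular primary co-culture of endothelial cells and PBMC, sampled 24 h after compound addition.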

[8] = read-out: E-selectin (Homo sapiens) (UniProt P16581); assay: BSK_LPS_Eselectin: BioMAP Diversity Plus: LPS Assay for Eselectin Biomarker Activity (AID 2283077); details: primary human HUVEC with PBMC; actives raise or lower the signal
How it was run: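 Signal of E-selectin, detected by ELISA, served as the endpoint; cells were umbilical vein endothelium with PBMC, read 24 h after treatment. DMSO defined baseline, and both increases and decreases were fitted.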

[9] = read-out: Interleukin-8 (IL8), CXCL8 (gene 3576); assay: BSK_LPS_IL8: BioMAP Diversity Plus: LPS Assay for Interleukin-8 (IL8) Biomarker Activity (AID 2283078); details: primary human HUVEC with PBMC; actives raise or lower the signal
How it was run: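 Endothelial cells and PBMC from human donors are co-cultured, treated with chemicals and LPS, then assayed for IL-8 by ELISA after 24 h. Parallel SRB staining (0.1% SRB after 10% TCA fixation, 560 nm) flags cytotoxicity.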

[10] = BSK_LPS_SRB: Viability Assessment in the BioMAP Diversity Plus: LPS Assay (AID 2283079); details: primary human HUVEC with PBMC;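 also: total protein by sulforhodamine B absorbance as a cytotoxicity measure; measured one day after compound addition; fitted in both directions against DMSO so loss or gain of signal counts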
How it was run: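 Overt cytotoxicity was gauged by sulforhodamine B total-protein staining in a primary human vascular endothelial and mononuclear cell co-culture 24 h post-dosing. Activity was fitted in both directions relative to DMSO.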

[11] = read-out: Interleukin-1 alpha (IL1a), IL1A (gene 3552); assay: BSK_LPS_IL1a: BioMAP Diversity Plus: LPS Assay for Interleukin-1 alpha (IL1a) Biomarker Activity (AID 2283080); details: primary human HUVEC with PBMC; actives raise or lower the signal
How it was run: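 Measured: IL-1 alpha via ELISA at 24 h in LPS-activated human umbilical vein endothelium–PBMC co-culture. Baseline: DMSO, bidirectional fitting.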

[12] = read-out: Monocyte Chemoattractant Protein-1 (MCP1), CCL2 (gene 6347); assay: BSK_LPS_MCP1: BioMAP Diversity Plus: LPS Assay for Monocyte Chemoattractant Protein-1 (MCP1) Biomarker Activity (AID 2283081); details: primary human HUVEC with PBMC; actives raise or lower the signal
How it was run: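 LPS-stimulated HUVEC/PBMC co-culture; chemical, 24 h; MCP-1 by ELISA; bidirectional fit vs DMSO; cytotoxicity via SRB (0.1% stain, 10% TCA fix, 560 nm) in parallel wells.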

[13] = BSK_LPS_PGE2: BioMAP Diversity Plus: LPS Assay for Prostaglandin E2 (PGE2) Biomarker Activity (AID 2283082); details: primary human HUVEC with PBMC; actives raise or lower the signal
How it was run: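 Compounds were added to the LPS co-culture of endothelium and PBMC, and PGE2 was measured by ELISA after 24 h. Responses in either direction were fitted with DMSO as baseline.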

[14] = read-out: Macrophage colony-stimulating factor (MCSF), CSF1 (gene 1435); assay: BSK_LPS_MCSF: BioMAP Diversity Plus: LPS Assay for Macrophage colony-stimulating factor (MCSF) Biomarker Activity (AID 2283083); details: primary human HUVEC with PBMC; actives raise or lower the signal
How it was run: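 Compound is added to a human vascular primary co-culture of umbilical vein endothelium and blood mononuclear cells. After 24 h, M-CSF is quantified by ELISA. Signal changes are fitted in both directions against DMSO.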

[15] = read-out: Tissue Factor, F3 (gene 2152); assay: BSK_LPS_TissueFactor: BioMAP Diversity Plus: LPS Assay for Tissue Factor Biomarker Activity (AID 2283084); details: primary human HUVEC with PBMC; actives raise or lower the signal
How it was run: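 In this co-culture system of umbilical vein endothelium with PBMC, stimulated with LPS, cell-surface CD142 is detected by ELISA at 24 h. Endpoint values derive from bidirectional fitting, DMSO serving as baseline.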

[16] = read-out: Tumor necrosis factor (Homo sapiens) (UniProt P01375); assay: BSK_LPS_TNFa: BioMAP Diversity Plus: LPS Assay for Tumour Necrosis Factor alpha (TNFa) Biomarker Activity (AID 2283085); details: primary human HUVEC with PBMC; actives raise or lower the signal;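 as to AC50: TNFa protein level quantified by ELISA in the co-culture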
How it was run: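 Cells (umbilical vein endothelium plus peripheral blood mononuclear cells) were dosed with chemical, incubated 24 h, then TNFa was quantified by ELISA; values derive from bidirectional fitting with DMSO as baseline.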

[17] = read-out: Vascular cell adhesion molecule 1 (VCAM1), VCAM1 (gene 7412); assay: BSK_LPS_VCAM1: BioMAP Diversity Plus: LPS Assay for Vascular cell adhesion molecule 1 (VCAM1) Biomarker Activity (AID 2283086); details: primary human HUVEC with PBMC; actives raise or lower the signal
How it was run: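 Cells are dosed in an LPS-stimulated endothelial/mononuclear co-culture and, after 24 h, VCAM-1 is quantified by ELISA. Activity in either direction is fitted relative to the DMSO negative control.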

[18] = read-out: CD38, CD38 (gene 952); assay: BSK_SAg_CD38: BioMAP Diversity Plus: SAg Assay for CD38 Biomarker Activity (AID 2283087); details: primary human HUVEC with PBMC; actives raise or lower the signal
How it was run: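 CD38 quantified by ELISA (fluorescence) in a superantigen-activated endothelial cell–PBMC co-culture at 24 h post-dose. Activity fitted in both directions relative to DMSO; parallel SRB and Alamar Blue cytotoxicity read-outs.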

[19] = read-out: CD40, CD40 (gene 958); assay: BSK_SAg_CD40: BioMAP Diversity Plus: SAg Assay for CD40 Biomarker Activity (AID 2283088); details: primary human HUVEC with PBMC; actives raise or lower the signal
How it was run: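 Fluorescence ELISA read-out of CD40 from umbilical vein endothelium plus peripheral blood mononuclear cells, sampled 24 h after dosing. Values come from bidirectional curve fitting with DMSO as baseline.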

[20] = read-out: CD69, CD69 (gene 969); assay: BSK_SAg_CD69: BioMAP Diversity Plus: SAg Assay for CD69 Biomarker Activity (AID 2283089); details: primary human HUVEC with PBMC; actives raise or lower the signal
How it was run: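 Values derive from bidirectional fitting relative to DMSO vehicle. Cells: umbilical vein endothelium plus peripheral blood mononuclear cells, treated 24 h before fluorescent ELISA for CD69.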

Measured: AC50

Sequence of E-selectin (Homo sapiens) (P16581 whole entry, looked up): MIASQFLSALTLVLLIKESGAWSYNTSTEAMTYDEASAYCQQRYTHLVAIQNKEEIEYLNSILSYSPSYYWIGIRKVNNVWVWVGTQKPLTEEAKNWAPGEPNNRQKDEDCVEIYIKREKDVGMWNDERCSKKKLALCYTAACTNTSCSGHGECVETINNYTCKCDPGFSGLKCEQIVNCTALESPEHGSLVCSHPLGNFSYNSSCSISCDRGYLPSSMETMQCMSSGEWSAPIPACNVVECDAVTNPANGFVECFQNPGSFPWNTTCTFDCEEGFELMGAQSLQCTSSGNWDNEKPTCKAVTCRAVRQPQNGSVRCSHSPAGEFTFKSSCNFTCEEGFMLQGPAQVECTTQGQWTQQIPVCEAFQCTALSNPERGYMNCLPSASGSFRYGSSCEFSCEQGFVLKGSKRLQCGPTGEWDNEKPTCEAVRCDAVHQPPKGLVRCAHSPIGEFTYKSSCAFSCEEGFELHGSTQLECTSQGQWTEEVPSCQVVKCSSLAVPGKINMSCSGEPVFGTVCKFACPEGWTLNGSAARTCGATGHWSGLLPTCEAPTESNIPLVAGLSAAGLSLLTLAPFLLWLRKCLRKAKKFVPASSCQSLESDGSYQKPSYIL
Sequence of Tumor necrosis factor (Homo sapiens) (P01375 whole entry, looked up): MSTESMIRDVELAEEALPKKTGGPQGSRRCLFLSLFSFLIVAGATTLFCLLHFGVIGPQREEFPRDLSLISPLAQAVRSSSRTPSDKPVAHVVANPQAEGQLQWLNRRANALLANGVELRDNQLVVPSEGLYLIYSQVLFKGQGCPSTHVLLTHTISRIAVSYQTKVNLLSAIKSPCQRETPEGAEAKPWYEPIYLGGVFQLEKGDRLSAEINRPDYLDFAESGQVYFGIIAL

CC(C)CC(C)O (stereo not given)
inactive: all assays above

CC(=O)c1ccccc1
inactive: all assays above

C[C@]12C=CC(=O)C=C1CC[C@H]1[C@@H]3C[C@@H](O)[C@](O)(C(=O)CO)[C@@]3(C)C[C@H](O)[C@@]12F
active: [16] 0.557 µM
not listed: [20]
inactive: all other assays above

CCCCN1C(=O)[C@@H]([C@H](O)C2CCCCC2)NC(=O)C12CCN(Cc1ccc(Oc3ccc(C(=O)O)cc3)cc1)CC2
not listed: [10] | [18] | [20]
inactive: all other assays above

CCCCC(CC)C(=O)OCCOCCOCCOC(=O)C(CC)CCCC (stereo not given)
active: [9] 15.7 µM
not listed: [18] | [20]
inactive: all other assays above

Cc1ccc(S(=O)(=O)NC(=O)NN2CCCCCC2)cc1
not listed: [10] | [18]
inactive: all other assays above

CCOC(N)=O
not listed: [18] | [20]
inactive: all other assays above
